Among all 5,500 compounds or so, about 2,000 (36%) were called active. Another 18% or so got no clear call; they are omitted. The list shows a part of the results. Unmarked numbers belong to inactive results. Cut-off read from the data, not from the text of the source: active = normalized growth mostly below about 0.91 (no sharp cut-off); inconclusive = no clear call, values can overlap the other calls; inactive = mostly above about 0.92.
Assay: chemical genetic growth profiling, strain panel (AID 1159580);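 note: tested at 20 µM; growth read once vehicle control cultures reached saturation at 30 °C; 1 = growth at the plate median or of vehicle wells; lower values mean less growth of the strain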
Conditions: growth OD
[1] = S. cerevisiae deletion strains, locus YAL013W, strain DEP1, stronger effect = lower value
[2] = S. cerevisiae deletion strains, locus YBR229C, strain ROT2, stronger effect = lower value
[3] = S. cerevisiae deletion strains, locus YDL101C, strain DUN1, stronger effect = lower value
[4] = S. cerevisiae deletion strains, locus YDR150W, strain NUM1, stronger effect = lower value
[5] = S. cerevisiae deletion strains, locus YEL061C, strain CIN8, stronger effect = lower value
[6] = S. cerevisiae deletion strains, locus YGR078C, strain PAC10, stronger effect = lower value
[7] = S. cerevisiae deletion strains, locus YHR030C, strain SLT2, stronger effect = lower value
[8] = S. cerevisiae deletion strains, locus YHR087W, strain rtc3, stronger effect = lower value
[9] = S. cerevisiae deletion strains, locus YJR043C, strain POL32, stronger effect = lower value
[10] = S. cerevisiae deletion strains, locus YJR075W, strain HOC1, stronger effect = lower value
[11] = S. cerevisiae deletion strains, locus YLR039C, strain RIC1, stronger effect = lower value
[12] = S. cerevisiae deletion strains, locus YLR058C, strain SHM2 (second series), stronger effect = lower value
[13] = S. cerevisiae deletion strains, locus YLR085C, strain ARP6, stronger effect = lower value
[14] = S. cerevisiae deletion strains, locus YLR262C, strain YPT6, stronger effect = lower value
[15] = S. cerevisiae deletion strains, locus YML094W, strain GIM5, stronger effect = lower value
[16] = S. cerevisiae deletion strains, locus YMR219W, strain ESC1, stronger effect = lower value
[17] = S. cerevisiae deletion strains, locus YMR263W, strain SAP30, stronger effect = lower value
[18] = S. cerevisiae deletion strains, locus YNL153C, strain GIM3, stronger effect = lower value
[19] = S. cerevisiae deletion strains, locus YNL298W, strain CLA4 (second series), stronger effect = lower value
[20] = S. cerevisiae deletion strains, locus YNL322C, strain KRE1, stronger effect = lower value
[21] = S. cerevisiae deletion strains, locus YNR030W, strain Alg12, stronger effect = lower value
[22] = S. cerevisiae deletion strains, locus YPL055C, strain LGE1, stronger effect = lower value
[23] = S. cerevisiae deletion strains, locus YPL241C, strain CIN2, stronger effect = lower value
[24] = S. cerevisiae deletion strains, locus YPR135W, strain CTF4, stronger effect = lower value

COc1ccc(Br)c(-c2nnc(-c3ccccc3[N+](=O)[O-])o2)c1
normalized growth [1]: 0.993 | normalized growth [2]: 1.01 | normalized growth [3]: 0.985 | normalized growth [4]: 0.943 | normalized growth [5]: 0.973 | normalized growth [6]: 1.02 | normalized growth [7]: 0.964 | normalized growth [8]: 1.02 | normalized growth [9]: 0.955 | normalized growth [10]: 0.975 | normalized growth (S. cerevisiae deletion strains, locus YKL190W, strain CNB1, stronger effect = lower value): 1.01 | normalized growth [11]: 1.07 | normalized growth [12]: 1.02 | normalized growth [13]: 0.953 | normalized growth [14]: 1.06 | normalized growth [15]: 1 | normalized growth [16]: 1.01 | normalized growth [17]: 0.978 | normalized growth (S. cerevisiae deletion strains, locus YNL128W, strain TEP1, stronger effect = lower value): 1.04 | normalized growth [18]: 1 | normalized growth [19]: 0.985 | normalized growth [20]: 1.01 | normalized growth [21]: 1 | normalized growth [22]: 0.953 | normalized growth [23]: 0.977 | normalized growth [24]: 1.07

O=[N+]([O-])c1cccnc1Oc1ccc(Cl)cc1
normalized growth [1]: 0.94 | normalized growth [2]: 0.939 | normalized growth (S. cerevisiae deletion strains, locus YCL061C, strain MRC1, stronger effect = lower value): 0.895 (active) | normalized growth [3]: 0.875 (active) | normalized growth (S. cerevisiae deletion strains, locus YDL134C, strain PPH21, stronger effect = lower value): 0.973 | normalized growth [4]: 0.917 | normalized growth [5]: 0.977 | normalized growth [6]: 0.886 (active) | normalized growth [7]: 0.543 (active) | normalized growth [8]: 0.93 | normalized growth [9]: 0.886 (active) | normalized growth [10]: 0.933 | normalized growth [11]: 0.657 (active) | normalized growth [12]: 0.95 | normalized growth [13]: 0.789 | normalized growth [14]: 0.707 (active) | normalized growth [15]: 0.937 | normalized growth [16]: 0.954 | normalized growth [17]: 0.936 | normalized growth [18]: 0.919 (active) | normalized growth [19]: 0.858 | normalized growth [20]: 0.933 (active) | normalized growth [21]: 0.906 | normalized growth [22]: 0.959 | normalized growth [23]: 0.935 | normalized growth [24]: 0.613 (active) | normalized growth (S. cerevisiae strains, strain wild type, stronger effect = lower value): 0.917

CN1CCCC1c1cccnc1 (centres undefined)
normalized growth [1]: 0.987 | normalized growth (S. cerevisiae deletion strains, locus YAL040C, strain CLN3, stronger effect = lower value): 0.984 | normalized growth (S. cerevisiae deletion strains, locus YCL061C, strain MRC1 (second series), stronger effect = lower value): 0.981 | normalized growth [4]: 0.981 | normalized growth (S. cerevisiae deletion strains, locus YDR363W, strain ESC2, stronger effect = lower value): 1.02 | normalized growth (S. cerevisiae deletion strains, locus YER002W, strain NOP16, stronger effect = lower value): 0.994 | normalized growth (S. cerevisiae deletion strains, locus YMR307W, strain GAS1, stronger effect = lower value): 1.03 | normalized growth [18]: 0.986 | normalized growth (S. cerevisiae deletion strains, locus YNL175C, strain NOP13, stronger effect = lower value): 0.992 | normalized growth (S. cerevisiae deletion strains, locus YNL197C, strain WHI3, stronger effect = lower value): 0.995 | normalized growth (S. cerevisiae deletion strains, locus YNL224C, strain SQS1, stronger effect = lower value): 0.991 | normalized growth [20]: 0.98 | normalized growth (S. cerevisiae deletion strains, locus YOR083W, strain WHI5 (second series), stronger effect = lower value): 0.988 | normalized growth [22]: 1 | normalized growth [23]: 0.984

CCOC(=O)NC(=S)Nc1ccc(C(C)(C)C)cc1NC(=S)NC(=O)OCC
normalized growth (S. cerevisiae deletion strains, locus YAR019C, strain CDC15, stronger effect = lower value): 0.986 | normalized growth (S. cerevisiae deletion strains, locus YBL105C, strain PKC1, stronger effect = lower value): 0.985 | normalized growth (S. cerevisiae deletion strains, locus YBR135W, strain CKS1, stronger effect = lower value): 0.98 | normalized growth (S. cerevisiae deletion strains, locus YBR136W, strain MEC1, stronger effect = lower value): 0.979 | normalized growth (S. cerevisiae deletion strains, locus YBR160W, strain CDC28, stronger effect = lower value): 0.991 | normalized growth (S. cerevisiae deletion strains, locus YDL017W, strain CDC7, stronger effect = lower value): 0.989 | normalized growth (S. cerevisiae deletion strains, locus YDL028C, strain MPS1, stronger effect = lower value): 0.979 | normalized growth [3]: 0.982 | normalized growth (S. cerevisiae deletion strains, locus YDL108W, strain KIN28, stronger effect = lower value): 0.985 | normalized growth (S. cerevisiae deletion strains, locus YDL132W, strain cdc53, stronger effect = lower value): 0.983 | normalized growth (S. cerevisiae deletion strains, locus YDL214C, strain PRR2, stronger effect = lower value): 0.94 | normalized growth (S. cerevisiae deletion strains, locus YDR052C, strain DBF4, stronger effect = lower value): 0.982 | normalized growth (S. cerevisiae deletion strains, locus YDR054C, strain cdc34, stronger effect = lower value): 0.983 | normalized growth (S. cerevisiae deletion strains, locus YDR226W, strain ADK1, stronger effect = lower value): 0.988 | normalized growth (S. cerevisiae deletion strains, locus YDR477W, strain SNF1, stronger effect = lower value): 0.921 | normalized growth (S. cerevisiae deletion strains, locus YER123W, strain YCK3, stronger effect = lower value): 0.879 | normalized growth (S. cerevisiae deletion strains, locus YER133W, strain GLC7, stronger effect = lower value): 0.934 | normalized growth (S. cerevisiae deletion strains, locus YFL009W, strain cdc4, stronger effect = lower value): 0.974 | normalized growth (S. cerevisiae deletion strains, locus YFL029C, strain CAK1, stronger effect = lower value): 0.985 | normalized growth (S. cerevisiae deletion strains, locus YFR003C, strain YPI1, stronger effect = lower value): 0.986 | normalized growth (S. cerevisiae deletion strains, locus YFR019W, strain FAB1, stronger effect = lower value): 0.922 | normalized growth (S. cerevisiae deletion strains, locus YFR028C, strain CDC14, stronger effect = lower value): 0.986 | normalized growth (S. cerevisiae deletion strains, locus YGR040W, strain KSS1, stronger effect = lower value): 0.923 | normalized growth (S. cerevisiae deletion strains, locus YGR052W, strain FMP48, stronger effect = lower value): 1.04 | normalized growth (S. cerevisiae deletion strains, locus YGR092W, strain DBF2, stronger effect = lower value): 0.572 | normalized growth [7]: 1.08 | normalized growth (S. cerevisiae deletion strains, locus YHR079C, strain IRE1, stronger effect = lower value): 0.985 | normalized growth (S. cerevisiae deletion strains, locus YHR082C, strain KSP1, stronger effect = lower value): 1.05 | normalized growth (S. cerevisiae deletion strains, locus YHR205W, strain SCH9, stronger effect = lower value): 0.985 | normalized growth (S. cerevisiae deletion strains, locus YIL147C, strain SLN1, stronger effect = lower value): 0.978 | normalized growth (S. cerevisiae deletion strains, locus YJL095W, strain BCK1, stronger effect = lower value): 0.995 | normalized growth (S. cerevisiae deletion strains, locus YJL128C, strain PBS2, stronger effect = lower value): 0.944 | normalized growth (S. cerevisiae deletion strains, locus YJL157C, strain FAR1, stronger effect = lower value): 0.911 | normalized growth (S. cerevisiae deletion strains, locus YJR016C, strain ILV3, stronger effect = lower value): 0.981 | normalized growth (S. cerevisiae deletion strains, locus YJR066W, strain TOR1 (second series), stronger effect = lower value): 0.778 | normalized growth (S. cerevisiae deletion strains, locus YJR066W, strain TOR1, stronger effect = lower value): 1.06 | normalized growth (S. cerevisiae deletion strains, locus YKL048C, strain ELM1, stronger effect = lower value): 0.928 | normalized growth (S. cerevisiae deletion strains, locus YKL067W, strain YNK1, stronger effect = lower value): 0.932 | normalized growth (S. cerevisiae deletion strains, locus YKL101W, strain HSL1, stronger effect = lower value): 0.961 | normalized growth (S. cerevisiae deletion strains, locus YKL193C, strain SDS22, stronger effect = lower value): 0.987 | normalized growth (S. cerevisiae deletion strains, locus YKL203C, strain TOR2, stronger effect = lower value): 0.989 | normalized growth (S. cerevisiae deletion strains, locus YLR113W, strain HOG1, stronger effect = lower value): 1.02 | normalized growth (S. cerevisiae deletion strains, locus YLR133W, strain CKI1, stronger effect = lower value): 0.948 | normalized growth (S. cerevisiae deletion strains, locus YLR403W, strain SFP1, stronger effect = lower value): 0.91 | normalized growth (S. cerevisiae deletion strains, locus YML070W, strain DAK1, stronger effect = lower value): 0.925 | normalized growth (S. cerevisiae deletion strains, locus YMR001C, strain CDC5, stronger effect = lower value): 0.985 | normalized growth (S. cerevisiae deletion strains, locus YMR205C, strain PFK2 (second series), stronger effect = lower value): 0.924 | normalized growth (S. cerevisiae deletion strains, locus YMR277W, strain FCP1, stronger effect = lower value): 0.981 | normalized growth (S. cerevisiae deletion strains, locus YNL006W, strain LST8, stronger effect = lower value): 0.98 | normalized growth (S. cerevisiae deletion strains, locus YNL020C, strain ARK1, stronger effect = lower value): 0.928 | normalized growth (S. cerevisiae deletion strains, locus YNL161W, strain CBK1, stronger effect = lower value): 0.986 | normalized growth (S. cerevisiae deletion strains, locus YNL183C, strain NPR1, stronger effect = lower value): 1.06 | normalized growth (S. cerevisiae deletion strains, locus YNL207W, strain RIO2, stronger effect = lower value): 0.981 | normalized growth (S. cerevisiae deletion strains, locus YNL222W, strain SSU72, stronger effect = lower value): 0.98 | normalized growth (S. cerevisiae deletion strains, locus YNL307C, strain MCK1 (second series), stronger effect = lower value): 0.926 | normalized growth (S. cerevisiae deletion strains, locus YOL078W, strain AVO1, stronger effect = lower value): 0.979 | normalized growth (S. cerevisiae deletion strains, locus YOL136C, strain PFK27, stronger effect = lower value): 0.931 | normalized growth (S. cerevisiae deletion strains, locus YOR061W, strain CKA2, stronger effect = lower value): 0.712 | normalized growth (S. cerevisiae deletion strains, locus YOR119C, strain RIO1, stronger effect = lower value): 0.959 | normalized growth (S. cerevisiae deletion strains, locus YOR231W, strain MKK1, stronger effect = lower value): 0.997 | normalized growth (S. cerevisiae deletion strains, locus YOR329C, strain SCD5, stronger effect = lower value): 0.983 | normalized growth (S. cerevisiae deletion strains, locus YPL031C, strain PHO85, stronger effect = lower value): 0.93 | normalized growth (S. cerevisiae deletion strains, locus YPL153C, strain RAD53, stronger effect = lower value): 0.897 | normalized growth (S. cerevisiae deletion strains, locus YPL204W, strain HRR25, stronger effect = lower value): 0.924 | normalized growth (S. cerevisiae deletion strains, locus YPL209C, strain IPL1, stronger effect = lower value): 0.989 | normalized growth (S. cerevisiae deletion strains, locus YPL256C, strain CLN2, stronger effect = lower value): 1.04 | normalized growth (S. cerevisiae deletion strains, locus YPR025C, strain CCL1, stronger effect = lower value): 0.986 | normalized growth (S. cerevisiae deletion strains, locus YPR106W, strain ISR1, stronger effect = lower value): 0.986 | normalized growth (S. cerevisiae deletion strains, locus YPR111W, strain DBF20, stronger effect = lower value): 0.978 | normalized growth (S. cerevisiae deletion strains, strain NNK1, stronger effect = lower value): 0.981 | normalized growth (S. cerevisiae deletion strains, strain TSCII, stronger effect = lower value): 0.985

Source: PubChem BioAssay AID1159580 (chemical genetic matrix, 2015)
